Test results reported in PubChem BioAssay (NCI).
Compounds without any hit were thinned out: in the full panel of roughly 79,000, 15% have a hit. No stated cut-off is given here; in the data, active means growth inhibition above about 70%; inactive means the rest.

Assays:
[1] = NCI Yeast Anticancer Drug Screen. Data for the rad50 strain (AID 155);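 further: 0% = growth of vehicle-only cultures of the same strain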; settings: S. cerevisiae rad50 strain growth inhibition; at 50.0 µM; stronger effect = higher value
In short: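 A DNA repair-deficient yeast mutant serves as the test organism; compound-induced growth inhibition is calculated against vehicle-treated cells.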

[2] = NCI Yeast Anticancer Drug Screen. Data for the mec2-1 strain (AID 157); settings: S. cerevisiae mec2-1 strain, at 50.0 µM, stronger effect = higher value
In short: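 mec2-1 yeast strain, carrying an alteration in DNA damage repair or cell cycle control, was exposed to compounds; growth inhibition was measured relative to vehicle-treated controls.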

[3] = NCI Yeast Anticancer Drug Screen. Data for the sgs1 mgt1 strain (AID 161);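 further: 0% = growth of cultures given vehicle only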; settings: S. cerevisiae sgs1 mgt1 strain, at 50.0 µM, stronger effect = higher value
In short: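 Growth of a repair-deficient yeast mutant was monitored after compound treatment and expressed as inhibition relative to vehicle-treated cultures.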

[4] = NCI Yeast Anticancer Drug Screen. Data for the cln2 rad14 strain (AID 165);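 further: 0% = growth equal to vehicle treated cultures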; settings: S. cerevisiae cln2 rad14 strain, at 50.0 µM, stronger effect = higher value
In short: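 Yeast carrying cln2 and rad14 alterations (cell cycle control and DNA damage repair) were exposed to compounds. Growth inhibition was measured against vehicle-treated controls.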

[5] = NCI Yeast Anticancer Drug Screen. Data for the bub3 strain (AID 167); settings: S. cerevisiae bub3 mutant strain, at 50.0 µM, stronger effect = higher value
In short: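 Inhibition values come from growth of compound-treated mutant yeast normalised to vehicle-treated controls.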

[6] = NCI Yeast Anticancer Drug Screen. Data for the mlh1 rad18 strain (AID 175); settings: S. cerevisiae mlh1 rad18 strain growth inhibition; at 50.0 µM; stronger effect = higher value
In short: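 Growth inhibition of the yeast strain was measured after compound exposure and expressed relative to vehicle-treated controls. The strain carries defined defects in DNA damage repair.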

Measured: growth inhibition

Clc1nc(Sc2ccc(Br)cc2)c(Cl)c(Sc2ccc(Br)cc2)n1
inactive: [1] -18.9% | [2] -2.3% | [3] 8.05% | [4] -0.8% | [5] 1.5% | [6] -17.6%

O=C1OC2C(O1)C1(c3ccccc3)OC2(c2ccccc2)c2ccccc21 (stereo unspecified)
inactive: [1] -5.9% | [2] 19.2% | [3] 13.5% | [4] -57.2% | [5] 4.85% | [6] 45.1%

CCCCOC(=O)c1cccc2c1-c1ccccc1C2=O
inactive: [1] 9.75% | [2] -6.55% | [3] -2% | [4] -14.9% | [5] 13.8% | [6] -0.7%

O=C1CSC(c2ccccc2[N+](=O)[O-])N1c1ccc(-n2c(-c3ccccc3)nc3ccccc3c2=O)cc1 (stereo unspecified)
inactive: [1] -8.95% | [2] -10.1% | [3] -4.05% | [4] -16.1% | [5] 13.3% | [6] 7.6%

Cn1c(=O)c2c(nc(N/N=C/c3ccccc3C(=O)O)n2C)n(C)c1=O
inactive: [1] -14.2% | [2] -3.15% | [3] -7.9% | [4] 12.3% | [5] -66.5% | [6] -15.3%

ON=C1CCN(c2ccccc2)CC1
inactive: [1] 10.3% | [2] -30.5% | [3] -10.4% | [4] -44.1% | [5] 1.6% | [6] -18.4%

c1ccc(-c2cn3c(nc4ccccc43)c(-c3ccccc3)n2)cc1
inactive: [1] -44.6% | [2] -7.15% | [3] -29.1% | [4] -1.15% | [5] -4.3% | [6] -41.9%

O=Cc1ccc(O)c(C(=O)O)c1
inactive: [1] 8.6% | [2] 5.8% | [3] 15.3% | [4] 21.1% | [5] 21.1% | [6] 2%

CCCCCCC1OCC(CC)(CC)CO1
inactive: [1] 11.8% | [2] -12.4% | [3] -18.9% | [4] -26.5% | [5] -15.6% | [6] 26.4%

Cn1c2c(c3ccccc31)CCN=C2C1CCCOC1=O (stereo unspecified)
inactive: [1] -27.6% | [2] -54.2% | [3] -21.1% | [4] -17.5% | [5] -9.3% | [6] -39.1%

CN(CC1CCCCC1=O)CC1CCCCC1=O (stereo unspecified)
inactive: [1] 8.65% | [2] 10.2% | [3] -11.1% | [4] -8.8% | [5] 19% | [6] -3.55%

CNC(=S)SC1=NS(=O)(=O)c2ccccc2N1
inactive: [1] -9.1% | [2] -5.05% | [3] -2.75% | [4] 12.4% | [5] -9.75% | [6] 23.4%

CC(C)OC(=O)Oc1ccc(Cl)cc1
inactive: [1] 6.05% | [2] -13.1% | [3] 7.4% | [4] -46.1% | [5] -11.8% | [6] 9.8%

COc1cc(C(c2cc3c(cc2OC(C)=O)OCO3)C(C(C)=O)C(C)=O)cc(OC)c1OC (stereo unspecified)
inactive: [1] 3.55% | [2] 27.8% | [3] -5.1% | [4] -4% | [5] 4.35% | [6] -1.8%

CSc1nc[nH]c1C(N)=S
inactive: [1] -13.1% | [2] 3% | [3] 2.6% | [4] -7.4% | [5] -24.4% | [6] 8.7%

Cc1cc2c(C)nn(Cc3ccccc3Cl)c2c(C#N)c1C
inactive: [1] 32.5% | [2] -1.6% | [3] 43% | [4] 23.9% | [5] 26.9% | [6] 44.4%

COC(OC)C1(c2ccccc2)NC(=O)N(Cc2ccccc2)C1=O (stereo unspecified)
inactive: [1] 3.1% | [2] -10% | [3] -1.3% | [4] -49.5% | [5] 2.85% | [6] -9.65%

CC1SCCNC1=O (stereo unspecified)
inactive: [1] -2.1% | [2] -1.5% | [3] -0.1% | [4] 7.3% | [5] 4% | [6] -16.9%

O=C(O)C1C2C=CC(O2)C1C(=O)Nn1cccc1 (stereo unspecified)
inactive: [1] 6.5% | [2] -7.5% | [3] -17.6% | [4] -12.8% | [5] -16.6% | [6] -6.75%

CN(C)CC(CN(C)C)C(=O)c1ccccc1
inactive: [1] 8.6% | [2] 19.6% | [3] 16.3% | [4] -1% | [5] -24.1% | [6] -4.05%

CCN(CC)CCO/N=C(\c1ccccc1)c1ccccn1
inactive: [1] 4.6% | [2] -5.95% | [3] 16.9% | [4] -78.3% | [5] 10.7% | [6] 1.2%

Cc1ccc(S(=O)(=O)N2CC(O)C=Cc3ccccc32)cc1 (stereo unspecified)
inactive: [1] 5.4% | [2] -3.1% | [3] -4.45% | [4] 17.5% | [5] 5.15% | [6] 9.85%

CCOC(=O)c1ccc(CS(=O)c2ccccc2)c([N+](=O)[O-])c1 (stereo unspecified)
inactive: [1] 14.7% | [2] -4.75% | [3] 20.6% | [4] 3.55% | [5] 58.1% | [6] 18.2%

c1ccc2c(c1)CCc1ccccc1N=N2
inactive: [1] -8.1% | [2] -1.55% | [3] -17.1% | [4] -30.4% | [5] -1.4% | [6] 5.35%

OCCN(CCO)CCCNc1ccnc2cc(Cl)ccc12
inactive: [1] -22.6% | [2] -2% | [3] -0.65% | [4] -39.9% | [5] -12.8% | [6] 5.2%

COc1cc(OC)c(N=Nc2c(N)nc(N)[nH]c2=O)cc1Cl
inactive: [1] 4.95% | [2] 14.6% | [3] 7.5% | [4] -12.1% | [5] 8.3% | [6] -1.4%

ClC(=Nc1cccc(Cl)c1)C(Cl)=Nc1cccc(Cl)c1
inactive: [1] -6.5% | [2] -1.7% | [3] -2.05% | [4] 12.6% | [5] 6.45% | [6] 1.15%

O=[N+]([O-])c1cc(C=NCCCCCCN=Cc2ccc(Cl)c([N+](=O)[O-])c2)ccc1Cl
inactive: [1] 6.9% | [2] -3.85% | [3] -9.75% | [4] -19.3% | [5] 4.35% | [6] -0.9%

C/C=C/C[P+](Cc1ccccc1)(c1ccccc1)c1ccccc1
inactive: [1] 59.6% | [2] 14.9% | [3] 26.2% | [4] -32.1% | [5] 24.6% | [6] 14.3%

CC(=O)N1OCCc2ccccc21
inactive: [1] 8.2% | [2] -0.15% | [3] -6.65% | [4] -37.5% | [5] -5.5% | [6] -1.45%

C=C(C)[C@@H]1CC[C@]2(C)CC[C@]3(C)[C@H](CC[C@@H]4[C@@]5(C)CC[C@H](OC(=O)c6ccccc6)C(C)(C)[C@@H]5CC[C@]43C)[C@@H]12
inactive: [1] -7.6% | [2] -16.6% | [3] -26.4% | [4] 2.9% | [5] -0.65% | [6] 0%

N[C@H]1c2c(Cl)cccc2C(=O)[C@H]1O
inactive: [1] -3.7% | [2] -1.35% | [3] -23.2% | [4] -4.65% | [5] -2.2% | [6] -49.5%

O=C(CN1CCC(O)(c2ccc(F)cc2)CC1)N1CCN(C/C=C/c2ccccc2)CC1
inactive: [1] 42% | [2] 7.1% | [3] 9.8% | [4] 22.6% | [5] -1.7% | [6] 20.8%

c1ccc2c(c1)CCCN2c1nc(N2CCCC2)nc(N2CCOCC2)n1
inactive: [1] -11.6% | [2] -21.8% | [3] 4.4% | [4] 7.25% | [5] 5.45% | [6] -8.25%

Cc1cc(C(N)=O)c(C(N)=O)c(Cl)n1
inactive: [1] 2.35% | [2] -7.35% | [3] -3.2% | [4] -0.2% | [5] 9.05% | [6] -10.7%

CCOC(=O)CC1(C)OCC(c2ccccc2)O1 (stereo unspecified)
inactive: [1] 8.8% | [2] -0.55% | [3] -3.6% | [4] -15% | [5] 9.35% | [6] -3.1%

CC1NC(=O)c2c(-c3ccccc3)nn(-c3ccccc3)c2NC1=O (stereo unspecified)
inactive: [1] 1.35% | [2] -2.4% | [3] 11.8% | [4] -3.85% | [5] 3.15% | [6] -33.2%

CC1(C)OC12C=CC1C2C2CCC1C21OC1(C)C (stereo unspecified)
inactive: [1] 8% | [2] 8.7% | [3] -2.85% | [4] 20.1% | [5] -7.3% | [6] -14.6%

CC(=O)CC(=O)c1cc(C(C)=O)c(O)c(C(C)=O)c1
inactive: [1] -11.8% | [2] 0.75% | [3] 11% | [4] -3.3% | [5] -11.1% | [6] 7.8%

CN(C)/C(N)=N\C(N)=Nc1cc2ccccc2c2ccccc12
inactive: [1] 1.3% | [2] -9.55% | [3] -0.2% | [4] -23.2% | [5] 2.25% | [6] -0.55%

NC(=S)N/C=C\c1nc2ccccc2[nH]c1=O
inactive: [1] -34.4% | [2] -18.6% | [3] -39.1% | [4] -21.8% | [5] -12.1% | [6] -15.4%
